Among all 38,000 compounds or so, about 1,200 (3.2%) showed an effect of 50% or more. The median lay at about -58%. The sample holds strong results, similar compounds and a random draw of the others, so the mix is not that of the screen.
tested on: Plasmodium falciparum; test: Calibr Malaria Delayed Death Assay SOP; format: functional, organism-based; parameters: scale not given: in the data most compounds retested in dose-response had high values; conditions: concentration 4.99e-06 (unit not given; other assays of the set use mol/L)

Row | Structure (SMILES) | Percent Effect
1 | O=C(Nc1cn[nH]c1)NC1CCN(c2ccccc2OC(F)F)C1 (stereo unspecified) | -124.3%
2 | Fc1ccc(Oc2ccc(CNCC3CNc4ccnn4C3)cn2)cc1 (stereo unspecified) | -107.9%
3 | CC(C)[C@H]1CN(S(=O)(=O)c2cccnc2)C[C@@H]1N | -121.7%
4 | Cc1nc2c(N3CCN(Cc4ccccc4)CC3)nc(N)nc2n1C | -81.58%
5 | CC1CCCCN1c1nc2c(c(=O)[nH]1)CCN(Cc1ccccc1F)C2 (stereo unspecified) | 13.92%
6 | Cc1n[nH]c(SCCNC2CCN(c3nc4ccccc4s3)CC2)n1 | -208.3%
7 | c1nc(N2CCc3[nH]cnc3C2)c2cc[nH]c2n1 | -49.27%
8 | COC[C@@H]1CCC[C@@]12CN(C(=O)C1CCOCC1)CCO2 | -66.15%
9 | Cc1nnc(SC2CCc3ccccc3NC2=O)o1 (stereo unspecified) | -88.91%
10 | CO[C@H]1CC[C@H]2[C@H]1OCCN2C(=O)c1nn(C)c2ccccc12 | -87.32%
11 | Cl.Cn1ncc2c1CCCC2NCc1cccc(F)c1 (stereo unspecified) | 10.36%
12 | CC(c1ccc(-n2cncn2)cc1)N(C)Cc1ccccn1 (stereo unspecified) | -93.37%
13 | Cc1c(C)n(Cc2ccccn2)c2nc3c(c(N)c12)CCCC3 | 45.51%
14 | O=C(O)C(F)(F)F.O=C(O)C(F)(F)F.c1cncc(-c2ccc3c(c2)CCC32CCN(Cc3ccco3)CC2)c1 | 73.11%
15 | CN(C)c1nc(NCc2ccccc2Cn2cccn2)ncc1F | -30.26%
16 | c1ccc(Cn2cc(CNc3ncnc4c3CCNCC4)cn2)cc1 | -75.72%
17 | O=C(c1ccco1)N1C[C@H]2CN(Cc3cccc(F)c3)C(=O)[C@H]2C1 | -97.73%
18 | CCCC1(CNCc2ncc[nH]2)CCC1 | 24.35%
19 | CC(NCC1(N(C)C)CCOCC1)c1ccc(SC(F)F)cc1 (stereo unspecified) | 51.19%

Row | Structure (SMILES) | Percent Effect
20 | CCC(=O)N1CCC2(C=C(C(=O)N(C)C)c3ccccc32)CC1 | -96.59%
21 | CC(NCC1(N(C)C)CCOCC1)c1ccc(S(C)(=O)=O)cc1 (stereo unspecified) | -124.5%
22 | Cc1[nH]c(=O)[nH]c(=O)c1CN1CCCC(CCc2c(F)cccc2F)C1 (stereo unspecified) | -50.25%
23 | CCSc1cc(C(=O)NCCC(=O)N(C)C)ccn1 | -118.1%
24 | C1=C(CNC2CCc3ncnn3C2)COc2ccccc21 (stereo unspecified) | -78.33%
25 | Cc1ccnc(NC(=O)C2CCN(CCCn3ccnc3C)CC2)c1 | 23.63%
26 | CC1CC(=O)c2cc(C(=O)N3CCc4ccccc43)c(=O)[nH]c2C1 (stereo unspecified) | -103.7%
27 | CCn1ccnc1C1CCN(Cc2c(F)cccc2F)CC1 | -140%
28 | Cc1cc(C(=O)N2CCCC2)ccc1NCc1nc(CC(C)C)no1 | -36.08%
29 | CCCc1nnc([C@H]2CCN(Cc3ncc[nH]3)C2)o1 | -53.09%
30 | COc1ccc(C[C@H]2CN(C(=O)c3ccncc3)CC[C@@H]2OC)cc1.O=C(O)C(F)(F)F | -34.29%
31 | Cc1nc(C)n(C2CCCN(C(=O)CCc3ccccn3)C2)n1 (stereo unspecified) | -132.7%
32 | C=C(C)CSc1nnc(CCNC(=O)OC(C)(C)C)o1 | -85.15%
33 | Cc1nccn1CCCn1c(=O)cnc2ccccc21 | -30.97%
34 | COCC(C)NCc1nc(-c2ccc(C)cc2)c(-c2ccccn2)[nH]1 (stereo unspecified) | 45.68%
35 | CCS(=O)(=O)N1CCCn2nnc(CNC(C)=O)c2C1 | -63.27%
36 | CN(CC1CCN(CCO)CC1)CC(O)c1ccc(F)c(F)c1 (stereo unspecified) | 76.36%
37 | CN1C[C@H](O)[C@]2(CCN(C(=O)NCc3ccccc3)C2)S1(=O)=O | -19.04%
38 | CCOc1cc(C(=O)N2CCCC(c3noc(C(C)C)n3)C2)ccn1 (stereo unspecified) | -128.3%

Row | Structure (SMILES) | Percent Effect
39 | CCc1nccn1CCNC1CCN(c2nc3ccc(Cl)cc3s2)CC1 | 85.53%
40 | Fc1ccc(CN2CCCCC2Cn2cncn2)c2ncccc12 (stereo unspecified) | 64.52%
41 | O=C1CC(NS(=O)(=O)c2ccc3ccccc3c2)CN1 (stereo unspecified) | -65.16%
42 | CCc1cnc(C)nc1NCCN1CCOCC1 | -14.69%
43 | COc1ncccc1C(Cc1ccsc1)NC(=O)Cn1cccnc1=O (stereo unspecified) | -43.2%
44 | COc1ccccc1C(=O)NC(c1ccccn1)[C@H]1CC[C@H](CN)CC1 (stereo partly specified) | -2.636%
45 | CCn1cc(CN2CCCC(COc3ccccc3F)C2)cn1 (stereo unspecified) | 72.55%
46 | CN(C(=O)CCc1ccncc1)C1CCCN(CCc2ccccc2)C1 (stereo unspecified) | -32.08%
47 | CCC[C@@H]1CN(C(=O)c2conc2-c2ccccc2)C[C@H]1N(C)C | 50.45%
48 | N#Cc1cc(Br)ccc1NC1CCN(CC(N)=O)CC1 | 19.71%
49 | CCC(=O)N1CCC2(CC1)C(=O)N(C)CCN2Cc1csc(C)n1.O=C(O)C(F)(F)F | -46.93%
50 | CC(C)CC(=O)NCCCn1cncn1 | -49.15%
51 | CCN1C[C@H]2[C@@H](C1)N(S(=O)(=O)c1ccccc1)CC[C@H]2OC.O=C(O)C(F)(F)F | 60.81%
52 | c1ccc(C2CN(C3CC3)CC3(CCN(Cc4ncc[nH]4)CC3)C2)cc1 (stereo unspecified) | 35.37%
53 | O=C(O)C(F)(F)F.O=C(O)C(F)(F)F.O=C(O)c1c(-c2cncnc2)ncc2c1CCN(Cc1ccco1)C2 | -132.8%
54 | O=C(O)C(F)(F)F.O=C(O)C(F)(F)F.c1ccc(CCN2CCn3cc(Cn4cccn4)nc3C2)cc1 | 7.27%
55 | CN(C)c1ccc(C(=O)NCC2(c3ccccc3)CCOCC2)cc1 | -48.74%
56 | COc1ccc(NS(=O)(=O)CC2=NC(=O)n3cccc3C2=O)cc1Cl | -78.67%

From ChEMBL document CHEMBL3988442, “University of Dundee, Small-Polar-MMV Screening Library” (2021)
